# In PubChem BioAssay (NCI):
# Compounds without any hit were thinned out: in the full panel of roughly 83,000, 20% have a hit.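 Negative percent growth values reflect cell death: -40 means 40% of the cells present at the start died, and -100 means all died.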 The source made the active and inactive calls.
# Tested on: TK-10 renal
# Assay: NCI-60 one-dose screen, 48 h (100 = growth as untreated, 0 = no growth, -100 = all killed)
# Conditions: 10 µM unless noted
# Description: Growth inhibition of the TK-10 human tumor cell line is measured as a screen for anti-cancer activity. Cells are grown in 96 well plates and exposed to the test compound for 48 hours. Compounds are tested at a single concentration, which is 10^-5 M for most compounds. The reported endpoint is percent growth (GI% or GIPRCNT), where numbers from 0 - 100% represent growth inhibition, and numbers from -100% - 0 represent cell death. For example, a value of 40 represents 60% growth inhibition. A value of 0 means no net growth occurred over the course of the experiment. A value of -40 indicates 40% of cells at the beginning of the experiment died by the end of the experiment. A value of -100 means all cells are dead at the end of the experiment.
# NCI-60 Human Tumor Cell Lines Screen was performed using the standard one-dose NCI protocol, which is described in more detail at https://dtp.cancer.gov/discovery_development/nci-60/default.htm.
# Compounds with GIPRCNT values below 10 were considered active. Activity score was based on GIPRCNT using the following formula: […]
# Score is 0 for GIPRCNT values of 100 or above, 50 for GIPRCNT values of 0, and 100 for GIPRCNT values of -100.
row,SMILES,growth
1,CCCCCCCCCCCCCC[N+](C)(C)CCCCCCCCCCCCCC,48.3% (inactive)
2,COc1ccccc1/C=N\NC(=S)Nc1ccc(F)cc1,97.5% (inactive)
3,Clc1ccc2c(c1)-n1cccc1C(c1ccc3ccccc3c1)=NC2,185% (inactive)
4,COc1cc2nccc(Oc3ccc(NC(=O)C4(C(=O)Nc5ccc(F)cc5)CC4)cc3)c2cc1Oc1ccc(N)cn1,36.3% (inactive)
5,Cc1ccc(Nc2nc(NCCO)c3ccccc3n2)cc1C,38.5% (inactive)
6,CC(CN1CCN(CCOCCO)CC1)CN1c2ccccc2Sc2ccc(Cl)cc21 (stereo not given),74.4% (inactive)
7,Nc1n[nH]c2ccc([C@@H]3Nc4c(F)cc5[nH]ncc5c4[C@H]4C5CCC(C5)[C@@H]34)cc12 (stereo not given in full),61% (inactive)
8,CCNS(=O)(=O)c1ccc(C)cc1,115% (inactive)
9,C=CCn1c(C)nc2cc(Nc3nc(Nc4ccc5nc(C)n(CC=C)c5c4)nc4ccccc34)ccc21,130% (inactive)
10,COc1cccc(OCC(O)CN2CCN(c3ccccc3)CC2)c1 (stereo not given),151% (inactive)
11,COc1cccc(Cn2c(-c3nonc3NC(C)=O)nc3ccccc32)c1,26.6% (inactive)
12,O=C(c1ccc(C(F)(F)F)c(Cl)c1)N(Cc1ccc(Cl)cc1)c1ccc(-c2cc(C(F)(F)F)[nH]n2)c(O)c1,5.25% (active)
13,COc1cc(/C=C/C(=O)c2ccc(NC(=O)CSc3nnc(-c4ccc(Cl)cc4)n3-c3ccccc3)cc2)cc(OC)c1OC,89.4% (inactive)
14,C#CC[C@@H]1C[C@]2(C)[C@H]3CC=C4[C@H]5[C@@H](C)[C@H](C)CC[C@]5(C(=O)NCCCCN)CC[C@@]4(C)[C@]3(C)CC[C@H]2C(C)(C)[C@H]1OC(C)=O,97.7% (inactive)
15,COc1ccc2nc(NC(=O)/C(=C/c3cc(OC)c(OC)c(OC)c3)c3ccc(OC)c(OC)c3)sc2c1,98.5% (inactive)
16,CN1CCN(c2ccc(N3Cc4ccccc4OC4=C3C(=O)c3c(O)ccc(O)c3C4=O)cn2)CC1,-98.7% (active)
17,CCOC(=O)c1ccc(NCCC(=O)O)cc1,101% (inactive)
18,C=CCn1c(SCC(=O)Nc2ccc(C(=O)/C=C/c3ccc(Cl)cc3)cc2)nnc1-c1ccc(Cl)cc1,90.8% (inactive)
19,CCOC(=O)c1ccccc1SC(C[N+](=O)[O-])c1ccccc1 (stereo not given),92.9% (inactive)
20,CCCCn1c(C)nc2cc(Nc3nc(Cl)nc4nc[nH]c34)ccc21,73.5% (inactive)

row,SMILES,growth
1,COc1ccc(Nc2ncccc2C(=O)NCc2cn(Cc3cc(OC)cc(OC)c3)nn2)cc1,108% (inactive)
2,CC(C)CC(NC(=O)OCC1c2ccccc2-c2ccccc21)C(=O)O (stereo not given),109% (inactive)
3,COc1ccc(NC(=O)c2ccc(C(F)(F)F)nc2Nc2ccc(Cl)cc2C)cc1Cl,60% (inactive)
4,C[C@@H](C[C@H](CC1CC1)c1ccccc1)c1ccc2ccccc2c1,105% (inactive)
5,c1ccc(C2=Nc3ccccc3SC2)cc1,105% (inactive)
6,O=C1OC(c2ccc(-c3ccccc3)cc2)=C/C1=C/c1c(Cl)cccc1Cl,88% (inactive)
7,F,4.45% [6.87 mM] (active)
8,CSCCC1NC(=O)C(C(C)=Nc2ccccc2)=C1O (stereo not given),133% (inactive)
9,CCN(CC)Cc1cc(Nc2ccnc3cc(Cl)ccc23)cc(-c2ccc(Cl)cc2)c1O,5.81% (active)
10,COc1ccc(-c2nsc3c2NC(=O)CC3c2ccc3c(c2)OCO3)cc1 (stereo not given),32.3% (inactive)
11,CCOc1cccc(/C=N/NC(=O)Cc2ccc(Nc3ccnc(C(F)(F)F)c3)cc2)c1O,47.1% (inactive)
12,C=C(C)[C@@H]1CC[C@]2(C)[C@H](CC=C3[C@@H]4C[C@](C)(C(=O)N5CCN(C)CC5)CC[C@]4(C)CC[C@]32C)[C@@]1(C)CCC#N,75.8% (inactive)
13,COc1cc(C)c2c(=O)c3c(oc2c1)C(=O)c1c(O)c(OC)cc(O)c1C3=O,23.8% (inactive)
14,COc1cc(Nc2ccnc3ccc(Br)cc23)cc(OC)c1OC,56.8% (inactive)
15,O=C1OCC2=C1C(c1cccc(Br)c1)c1cc3c(cc1N2CCO)OCCO3 (stereo not given),62.7% (inactive)
16,O=C(Nc1ccccc1Cl)Oc1ccc2ccccc2c1,130% (inactive)
17,COc1ccc(Nc2ncnc3c2sc2nc(C)cc(C)c23)cc1,115% (inactive)
18,C#CC[C@@H]1C[C@]2(C)[C@H]3CC[C@@H]4[C@H]5C(C(=C)C)CC[C@]5(C(=O)NCCN(CCN)CCN)CC[C@@]4(C)[C@]3(C)CC[C@H]2C(C)(C)[C@H]1OC(C)=O (stereo not given in full),95% (inactive)
19,COc1ccc(/C(=C\c2cc(OC)c(OC)c(OC)c2)C(=O)N2CCCNCC2)cc1,101% (inactive)
20,CCSc1ccc([C@@H]2[C@@H](O)C(=O)N2c2cc(OC)c(OC)c(OC)c2)cc1,77.2% (inactive)
